Bioassay records: PubChem, Buhrlage Lab, Dana-Farber Cancer Institute and Novartis Institutes for BioMedical Research (Cambridge, Mass)
USP30 block – inhibitors of human USP30 deubiquitinase; hit rate 5.3% among 47,000; inhibition, % at 25 µM; purified USP30, Ub-rhodamine cleavage fluorescence; AID 1645860; Q70CQ3
USP17 block – inhibitors of human USP17 deubiquitinase; A8MUK1; purified USP17, Ub-rhodamine cleavage fluorescence, 3 h; inhibition, % at 50 µM; hit rate 6.5% among 47,000; AID 1645855
Target sequence (A8MUK1 whole entry, looked up): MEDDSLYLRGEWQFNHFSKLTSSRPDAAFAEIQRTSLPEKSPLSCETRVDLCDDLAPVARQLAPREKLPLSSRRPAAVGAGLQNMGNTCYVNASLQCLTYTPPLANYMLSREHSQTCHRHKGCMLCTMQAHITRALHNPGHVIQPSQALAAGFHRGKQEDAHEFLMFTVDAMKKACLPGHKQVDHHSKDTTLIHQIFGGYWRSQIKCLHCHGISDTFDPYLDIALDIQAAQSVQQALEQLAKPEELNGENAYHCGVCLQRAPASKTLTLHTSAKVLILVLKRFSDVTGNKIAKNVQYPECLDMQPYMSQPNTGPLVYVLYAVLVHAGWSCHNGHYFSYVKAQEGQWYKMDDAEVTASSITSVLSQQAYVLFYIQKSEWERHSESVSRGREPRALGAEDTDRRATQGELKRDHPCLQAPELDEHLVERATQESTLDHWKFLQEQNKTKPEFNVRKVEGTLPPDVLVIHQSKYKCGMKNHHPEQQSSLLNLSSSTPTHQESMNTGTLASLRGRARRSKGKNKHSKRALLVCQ
The depositor's hits bear a star; i = inactive; nt = not tested or not shown. This is a sample that favours compounds with a hit; in the whole collection about 9.6% have one here. No stated cut-off is given here; in the data, active means inhibition above about 30%; inactive means the rest.

SMILES	USP30 block	USP17 block
CCN(C(=O)c1cccc(Cn2ccnc2C)c1)[C@H]1C[C@@H](c2ccccc2)OC2(CCNCC2)C1	11	1
O=C(COc1ccccc1)N(Cc1ccccc1O)c1ccccc1Cl	33*	29
COc1ccc(CN2CCC3(CC2)OCCc2cnc(C)nc23)c(OC)c1	32*	-17
Cc1ccc2nc(CN3CCN(C(=O)Nc4ccccc4F)CC3)oc2c1	15	-17
Cn1nc(C2CCCN(C(=O)CCc3ccccc3)C2)c2nccnc21 (stereo not drawn)	-4	-15
CN1CCN(C(=O)c2c3c(-c4cccnc4)ncnc3n3ccccc23)CC1	nt	-168
CNc1nc2c(c(=O)n1-c1ccccc1)CN(C(=O)Cc1ccccc1)CC2	5	5
COc1ccc(NC(=O)Cc2ccccc2F)cc1S(=O)(=O)N1CCCCC1	8	nt
NS(=O)(=O)c1cccc(NC(=O)C2(c3ccc(F)cc3)CCCC2)c1	-6	-12
O=C(c1cnccn1)N1CC[C@@H]2CNS(=O)(=O)[C@@H]2CC1	8	1
Cc1noc(-c2ccc(SCC(=O)NC3CCCCC3)nc2)n1	-5	-4
CC(=O)N1CCC(Cc2nc(C)cc(-c3nc(C)cs3)n2)CC1	13	-1
COc1ccc(Cl)cc1NC(=O)CSc1ncnc2nc[nH]c12	33*	26
CCOc1ccc(CNC(=O)CCC(=O)Nc2ccc3nc(N4CCCCC4)cc(C)c3c2)cc1	3	16
O=C(Cc1ccccc1Cl)N1CC(c2nc(-c3ccc[nH]c3=O)no2)C1	3	-3
O=C(c1cccc2c1C(=O)N(C1CCCCC1)C2)N1CCN(c2ccccn2)CC1	-46	-23
O=C(Nc1nnc(-c2ccc(F)cc2)s1)c1c(F)cccc1F	26	41*
O=C(CSc1ncnc2c1oc1ccccc12)Nc1cc(Cl)ccc1Cl	-5	-2
CCOC(=O)N1CCN(C(=O)[C@H](C)NC(=O)c2cc3c(OC)c(OC)ccc3[nH]2)CC1	-5	2
Cc1ccccc1NC(=O)C1CCCN(S(=O)(=O)Cc2ccc(F)cc2)C1 (stereo not drawn)	24	10
O=C(COC(=O)c1ccc(Cl)cc1)Nc1ccc2[nH]c(=O)[nH]c2c1	74*	14
Cc1cc(C)c2c(-n3cccc3)nn(CC(=O)NCC3CCCO3)c2n1 (stereo not drawn)	-9	-6
O=C(CCCn1c(=O)c2sccc2n(Cc2ccc(F)cc2)c1=O)NCc1ccco1	23	29
O=C(Nc1cccc(C(F)(F)F)c1)N1CCC2(CC1)Nc1ccccc1-n1cccc12	43*	21
Cc1cc(C)n(-c2ccc(C(=O)Nc3nc4c(s3)CN(C)CC4)cc2)n1	-295	8
SMILES	USP30 block	USP17 block
Cc1ccc2c(c1)[C@]1(C(=O)N2)[C@@H](C(=O)c2ccccc2)[C@]2(C(=O)Nc3ccccc32)[C@@H]2CCCN21	-3	52*
Cc1ccc(CS(=O)(=O)c2cn(CC(=O)NCc3ccccc3)c3ccccc23)cc1	-66	-19
CC(C)Oc1ccc(/C(O)=C2\C(=O)C(=O)N(CCN(C)C)C2c2ccc(C(C)(C)C)cc2)cc1 (stereo not drawn)	0	-7
COc1cccc(C2c3[nH]c4ccccc4c3C[C@H]3C(=O)N(CCCc4ccccc4)CC(=O)N23)c1 (stereo partly drawn)	-102	-17
Cc1cccc(NC(=O)Cc2nnc(-c3ccc4ncccc4c3)o2)c1	-28	-5
COc1ccc(CNC(=O)Cc2c(C)n[nH]c2C)c(OC)c1	-3	-3
Cc1cccc(/C=C/c2nc3ccc([N+](=O)[O-])cc3s2)c1	-59	43*
C#CCNC(=O)CC[C@H]1CNC(=O)[C@@H]2[C@@H](CCN2C2CCOCC2)N1C	-62	-28
CC(=O)Nc1ccc(C(=O)Nc2cccc(-c3noc(C)n3)c2)cc1	nt	48*
Cc1nc(-c2csc(S(=O)(=O)NCc3ccc(Br)cc3)c2)no1	10	0
COc1ccc(NS(=O)(=O)c2ccc(NC(=O)Nc3ccc(Cl)cc3)cc2)cc1	29	56*
CC(=O)c1ccc(NC(=O)CN(CC(=O)Nc2ccc(C(C)=O)cc2)Cc2ccccc2)cc1	nt	12
Cn1cc(C(=O)Nc2ccccc2)c2[nH]c(=O)n(Cc3ccccc3)c(=O)c21	-1	-5
Cc1sc(NC(=O)c2ccc3ccccc3n2)nc1-c1ccc(F)cc1	-157	35*
O=C1COc2ccc(C(=O)Nc3cccc4ncccc34)cc2N1	-126	37*
O=C1[C@H]2Cc3c([nH]c4ccccc34)C(c3cccc([N+](=O)[O-])c3)N2C(=O)CN1Cc1ccco1 (stereo partly drawn)	-3	40*
O=C(Cn1c(=O)c2sccc2n(Cc2ccc([N+](=O)[O-])cc2)c1=O)NCCc1ccccc1	50*	26
O=C1COc2ccc(C(=O)c3ccccc3C(=O)NC3CC3)cc2N1	nt	4
O=C(COC(=O)c1ccc2[nH]c3c(c2c1)CCCC3)Nc1ccccc1-c1ccccc1	-53	nt
Cc1ccc(C(=O)N2CCCn3cnc(CN4CCCC4=O)c3C2)cc1	nt	-30
CC(C(=O)Nc1ccccc1)n1cnc2nc(N3CCCCC3)ncc2c1=O (stereo not drawn)	-125	69*
CC1CC(C)CN(C(=O)CCc2nnc3ccc(N4CCCC4)nn23)C1 (stereo not drawn)	31*	18
COc1cc(C(=O)N(Cc2cc(=O)[nH]c3ccccc23)C(C)C)cc(OC)c1OC	31*	19
COc1cc(C(=O)NC(C)c2ccc3c(c2)OCCO3)cc(OC)c1OC (stereo not drawn)	8	-13
CCCCc1nc2sc3c(NCCN4CCOCC4)ncnc3c2c2c1CCC2	-31	-14
SMILES	USP30 block	USP17 block
O=C(Nc1ccc(F)cc1)c1ccc2c(c1)C1C3CCC(C3)C1C(c1ccccc1)N2 (stereo not drawn)	32*	2
CC1CC(=O)N(Cc2ccc([N+](=O)[O-])cc2)c2ccccc2S1 (stereo not drawn)	33*	-8
O=c1[nH]c(NC2CCN(Cc3nnnn3Cc3ccc4c(c3)OCO4)CC2)nc2c1CCCC2	38*	0
CCc1nn2c(S(=O)(=O)N3CCCCCC3)c(C)nc2s1	6	2
CC(=O)Nc1ccc(NC(=O)c2ccc3c(c2)CC(c2ccccc2)OC3=O)cc1 (stereo not drawn)	22	21
c1cn(-c2cc(N3CCCC3)ncn2)cn1	9	2
Cn1nnc2cc(C(=O)NCc3ccc(F)cc3)ccc21	-12	-5
COc1ccc(-n2ccnc(SCc3ccc(Cl)cc3)c2=O)cc1	15	33*
O=C(NC(c1ccccc1)c1nnc(-c2ccccc2)o1)c1ccccc1Cl (stereo not drawn)	32*	39*
O=C(c1nnc(-c2cc(S(=O)(=O)N3CCCCCC3)c[nH]2)o1)N1CCCC1	30	21
COCCCNc1ncnc2c1oc1nc3c(cc12)COC(C)(C)C3	-2	-12
O=C1NC2(CCN(C(=O)c3ccc(Cl)cc3)CC2)N=C1c1ccccc1	-10	-39
